According to PubChem BioAssay AID1345085 (National Center for Advancing Translational Sciences (NCATS), 2018):
Inconclusive results are not listed. Where a call stands in place of a potency, no number is given. Active and inactive are the calls of the source. The call rests on the fitted dose curve; in most records, active means well fitted cell-killing curve with a large enough effect; inconclusive means small, poorly fitted or top-dose-only effect, or effect the other way; inactive means no such curve, though single readings can be large or run the other way.

Tested on: SKOV3
Assay: Confirmatory qHTS for gynecologic anti-cancer compounds from libraries of approved drugs and bioactive compounds; further: nearly all actives have a fitted effect of over 55% in size
Details: gynecologic cancer cell panel viability, ATPlite luminescence, 48 h; series mostly up to 57.6 µM
Procedure, shortened: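 Seeding 1,000 cells per well preceded overnight (16 h) attachment, after which 48 h drug treatment across 57.5 uM–0.977 nM (11 points) was applied. Remaining cellular ATP, detected by ATPlite luminescence, defined IC50.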
Potency means the concentration at half of the fitted maximal effect.

Row | Compound | Potency
1 | CCOc1ccc(Nc2nc(-c3c(C)nc4ccccn34)cs2)cc1 | inactive
2 | Cc1nc(Nc2n[nH]c3c2CN(C(=O)NC(CN(C)C)c2ccccc2)C3(C)C)c2sccc2n1 (configuration not stated) | 3.06 µM (active)
3 | Cc1cnc(Nc2ccc(CN3CCOCC3)cc2)nc1Nc1cccc(S(=O)(=O)NC(C)(C)C)c1 | 4.85 µM (active)
4 | CCN[C@H]1C[C@H](C)S(=O)(=O)c2sc(S(N)(=O)=O)cc21 | inactive
5 | COc1cc(N2CCC(N(C)C)CC2)ccc1Nc1ncc(Cl)c(Nc2ccccc2P(C)(C)=O)n1 | 6.11 µM (active)
6 | CCCc1nn(C)c2c(=O)[nH]c(-c3cc(S(=O)(=O)N4CCN(C)CC4)ccc3OCC)nc12 | inactive
7 | CC[C@]1(O)C[C@H]2CN(CCc3c([nH]c4ccccc34)[C@@](C(=O)OC)(c3cc4c(cc3OC)N(C=O)[C@H]3[C@@](O)(C(=O)OC)[C@H](OC(C)=O)[C@]5(CC)C=CCN6CC[C@]43[C@@H]65)C2)C1 | inactive
8 | CC[C@@]1(O)C(=O)OCc2c1cc1n(c2=O)Cc2c-1nc1ccccc1c2/C=N/OC(C)(C)C | 0.0432 µM (active)
9 | Oc1cn2c(n1)Nc1ccc(Cl)c(Cl)c1C2 | inactive
10 | NC(=O)c1ccc2nc(-c3ccc(Oc4ccc(Cl)cc4)cc3)[nH]c2c1 | inactive
11 | CC(=O)NCC(=O)N1C2CCC1c1cc(Nc3ncc(C(F)(F)F)c(NC4CCC4)n3)ccc12 (configuration not stated) | 17.2 µM (active)
12 | O=C(CCCCCCNC(=O)c1cnc(N(c2ccccc2)c2ccccc2)nc1)NO | 12.2 µM (active)
13 | O=C1Cc2cc(CCN3CCN(c4nsc5ccccc45)CC3)c(Cl)cc2N1 | inactive
14 | C=CC(=O)Nc1cccc(Oc2nc(Nc3ccc(N4CCN(C)CC4)cc3)ncc2Cl)c1 | 1.72 µM (active)
15 | COc1cc(N2CCC(N3CCN(C)CC3)CC2)ccc1Nc1ncc(Cl)c(Nc2ccccc2S(=O)(=O)C(C)C)n1 | 19.3 µM (active)
16 | Cc1[nH]c2ccccc2c1CCNCc1ccc(/C=C/C(=O)NO)cc1 | 0.172 µM (active)

Row | Compound | Potency
17 | Cc1cc(SCc2sc(-c3ccc(C(F)(F)F)cc3)nc2C)ccc1OCC(=O)O | inactive
18 | CC(Oc1cc(-n2cnc3ccc(CN4CCN(C)CC4)cc32)sc1C(N)=O)c1ccccc1C(F)(F)F (configuration not stated) | 19.3 µM (active)
19 | Cc1cc(C(C)Nc2ccccc2C(=O)O)c2nc(N3CCOCC3)cc(=O)n2c1 (configuration not stated) | 3.06 µM (active)
20 | CCc1cccc(CC)c1NC(=O)N1Cc2[nH]nc(NC(=O)c3ccc(N4CCN(C)CC4)cc3)c2C1 | inactive
21 | O=C(O)c1ccc(Nc2ncc3c(n2)-c2ccc(Cl)cc2C(c2c(F)cccc2F)=NC3)cc1 | inactive
22 | CCCCN(CCCC)CC(O)c1cc(Cl)cc2c1-c1ccc(Cl)cc1/C2=C/c1ccc(Cl)cc1 (configuration not stated) | inactive
23 | C[C@]12CCC(=O)C=C1[C@@H]1C[C@@H]1[C@H]1[C@@H]3[C@@H]4C[C@@H]4[C@@]4(CCC(=O)O4)[C@@]3(C)CC[C@@H]12 | inactive
24 | COc1cc(Nc2ncc(F)c(Nc3ccc4c(n3)N(COP(=O)(O)O)C(=O)C(C)(C)O4)n2)cc(OC)c1OC | 5.44 µM (active)
25 | C[C@@]1(C(=O)Nc2ccc(F)nc2)CCCN1c1nc(Nc2cc(C3CC3)[nH]n2)c2cccn2n1 | 3.43 µM (active)
26 | Cc1cc(CN2CCN(c3c(Br)cnc4nc(-c5ccc(N6CCN(C)CC6)cc5)[nH]c34)CC2)no1 | 34.3 µM (active)
27 | Nc1nc(Cl)nc2c1ncn2C1OC(CO)C(O)C1F (configuration not stated) | 0.432 µM (active)
28 | CN(c1nccc(=O)[nH]1)C1CCN(c2nc3ccccc3n2Cc2ccc(F)cc2)CC1 | inactive
29 | COc1ccc(-c2cc3nccn3c(Nc3ncccc3C(N)=O)n2)cc1OC | inactive
30 | CCN(CC)CCCC(C)Nc1ccnc2cc(Cl)ccc12 (configuration not stated) | inactive
31 | c1cc(N[C@@H]2CCNC2)nc(-c2cnc3ccc(-c4cn[nH]c4)cn23)c1 | inactive
32 | FC(F)(F)c1ccc(/C=C/c2nc(COc3ccc(CCCCn4ccnn4)cc3)co2)cc1 | inactive
